Reference: PubChem BioAssay (NCI)
Compounds without any hit were thinned out: in the full panel of roughly 83,000, 20% have a hit.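 Method: cells in 96-well plates; compound added at one concentration; 48 h incubation; percent growth measured; values under 10 scored active.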 The source made the active and inactive calls.

Key:
Experiment in all cases: NCI-60 one-dose screen, 48 h (100 = growth as untreated, 0 = no growth, -100 = all killed)
Details in all cases: 10 µM
NCI-H23 lung = tested on: NCI-H23 lung
NCI-H226 lung = tested on: NCI-H226 lung
NCI-H322M lung = tested on: NCI-H322M lung
HOP-62 NSCLC = tested on: HOP-62 NSCLC
NCI-H460 lung = tested on: NCI-H460 lung
HOP-92 NSCLC = tested on: HOP-92 NSCLC
NCI-H522 lung = tested on: NCI-H522 lung
A549/ATCC NSCLC = tested on: A549/ATCC NSCLC
786-0 renal = tested on: 786-0 renal
COLO 205 colon = tested on: COLO 205 colon
DU-145 prostate = tested on: DU-145 prostate
K-562 leukemia = tested on: K-562 leukemia
MALME-3M melanoma = tested on: MALME-3M melanoma
MDA-MB-231 breast = tested on: MDA-MB-231 breast
RXF 393 renal = tested on: RXF 393 renal
SF-268 CNS = tested on: SF-268 CNS
SF-295 CNS = tested on: SF-295 CNS
SF-539 CNS = tested on: SF-539 CNS
UACC-257 melanoma = tested on: UACC-257 melanoma
M14 melanoma = tested on: M14 melanoma

Measured: growth

Nc1nsc(C(=O)c2ccc(O)cc2)n1
inactive: NCI-H23 lung 98.6% | NCI-H226 lung 104% | NCI-H322M lung 105% | HOP-62 NSCLC 76.4% | NCI-H460 lung 110% | HOP-92 NSCLC 88% | NCI-H522 lung 91.8% | A549/ATCC NSCLC 83.7% | 786-0 renal 117% | COLO 205 colon 106% | DU-145 prostate 105% | K-562 leukemia 107% | MALME-3M melanoma 109% | MDA-MB-231 breast 90.4% | RXF 393 renal 120% | SF-268 CNS 101% | SF-295 CNS 99.4% | SF-539 CNS 92.9% | UACC-257 melanoma 87% | M14 melanoma 105%

O=C(O)CNS(=O)(=O)c1ccc(OCCOc2ccc(S(=O)(=O)NCC(=O)O)cc2)cc1
inactive: NCI-H23 lung 95.9% | NCI-H226 lung 100% | NCI-H322M lung 97.4% | HOP-62 NSCLC 92.8% | NCI-H460 lung 109% | HOP-92 NSCLC 104% | NCI-H522 lung 88.9% | A549/ATCC NSCLC 104% | 786-0 renal 104% | COLO 205 colon 99.8% | DU-145 prostate 107% | K-562 leukemia 104% | MALME-3M melanoma 99.7% | MDA-MB-231 breast 108% | RXF 393 renal 106% | SF-268 CNS 98.9% | SF-295 CNS 104% | SF-539 CNS 93.6% | UACC-257 melanoma 104% | M14 melanoma 104%

CC(C)C[C@H](NC(=O)CCn1ccc2ccccc2c1=O)B(O)O
active: NCI-H226 lung -16.2% | RXF 393 renal -5.99% | SF-539 CNS -11.4%
inactive: NCI-H23 lung 63.4% | NCI-H322M lung 91% | HOP-62 NSCLC 82.7% | NCI-H460 lung 93.8% | HOP-92 NSCLC 90.1% | NCI-H522 lung 19.9% | A549/ATCC NSCLC 58% | 786-0 renal 48.5% | COLO 205 colon 48.7% | DU-145 prostate 59.6% | K-562 leukemia 62.7% | MALME-3M melanoma 38.2% | MDA-MB-231 breast 53.8% | SF-268 CNS 69.9% | SF-295 CNS 41% | UACC-257 melanoma 34.5% | M14 melanoma 38%

COc1ccc(-c2cc(/C=C3\C(=O)Nc4cc(Cl)ccc43)[nH]n2)cc1OC
inactive: NCI-H23 lung 92.9% | NCI-H226 lung 80.8% | NCI-H322M lung 89.8% | HOP-62 NSCLC 75% | NCI-H460 lung 62.9% | HOP-92 NSCLC 81.7% | NCI-H522 lung 46% | A549/ATCC NSCLC 75.7% | 786-0 renal 105% | COLO 205 colon 79.4% | DU-145 prostate 96.4% | K-562 leukemia 33.1% | MALME-3M melanoma 37.7% | MDA-MB-231 breast 78.2% | RXF 393 renal 73.1% | SF-268 CNS 74.4% | SF-295 CNS 47.6% | SF-539 CNS 69.1% | UACC-257 melanoma 114% | M14 melanoma 68%

COc1ccc(NC(=O)c2sc3nc4c(cc3c2N)C(O)CCC4)cc1 (stereo not given)
inactive: NCI-H23 lung 98.5% | NCI-H226 lung 101% | NCI-H322M lung 30.6% | HOP-62 NSCLC 117% | NCI-H460 lung 48.3% | HOP-92 NSCLC 85.2% | NCI-H522 lung 99.8% | A549/ATCC NSCLC 70% | 786-0 renal 94.8% | COLO 205 colon 110% | DU-145 prostate 93.3% | K-562 leukemia 80.6% | MALME-3M melanoma 122% | MDA-MB-231 breast 116% | RXF 393 renal 102% | SF-268 CNS 99.7% | SF-295 CNS 82.4% | SF-539 CNS 111% | UACC-257 melanoma 97.4% | M14 melanoma 101%

CCOC(=O)/C(C#N)=C(/C)C1CC1
inactive: NCI-H23 lung 109% | NCI-H226 lung 95.7% | NCI-H322M lung 112% | HOP-62 NSCLC 98.5% | NCI-H460 lung 104% | HOP-92 NSCLC 86% | NCI-H522 lung 110% | A549/ATCC NSCLC 99.7% | 786-0 renal 103% | COLO 205 colon 108% | DU-145 prostate 108% | K-562 leukemia 117% | MALME-3M melanoma 109% | MDA-MB-231 breast 117% | RXF 393 renal 94.9% | SF-268 CNS 107% | SF-295 CNS 113% | SF-539 CNS 96.8% | UACC-257 melanoma 103% | M14 melanoma 109%

C[C@@H]1C(=O)N(C[C@H](Cc2ccccc2)NC(=O)OCc2ccccc2)[C@]1(Cc1ccccc1)C(=O)OCc1ccccc1
active: COLO 205 colon 7.23%
inactive: NCI-H23 lung 34.3% | NCI-H226 lung 48.5% | NCI-H322M lung 72.4% | HOP-62 NSCLC 70.9% | NCI-H460 lung 34.9% | HOP-92 NSCLC 51.2% | NCI-H522 lung 28.9% | A549/ATCC NSCLC 20.8% | 786-0 renal 58.3% | DU-145 prostate 78.2% | K-562 leukemia 26.1% | MALME-3M melanoma 35.9% | MDA-MB-231 breast 58.8% | RXF 393 renal 42.2% | SF-268 CNS 52.2% | SF-295 CNS 30% | SF-539 CNS 64.6% | UACC-257 melanoma 32.1% | M14 melanoma 40.7%

Cc1nnc2c3nnc(-c4ccc(Cl)cc4)n3c3ccccc3n12
inactive: NCI-H23 lung 103% | NCI-H226 lung 94.7% | NCI-H322M lung 86.4% | HOP-62 NSCLC 93.4% | NCI-H460 lung 103% | HOP-92 NSCLC 79.5% | NCI-H522 lung 86.6% | A549/ATCC NSCLC 96.8% | 786-0 renal 97.2% | COLO 205 colon 111% | DU-145 prostate 103% | K-562 leukemia 90% | MALME-3M melanoma 88.6% | MDA-MB-231 breast 100% | RXF 393 renal 102% | SF-268 CNS 100% | SF-295 CNS 88.2% | SF-539 CNS 92.2% | UACC-257 melanoma 98.1% | M14 melanoma 96.7%

C=CCc1cc(Nc2c3ccc(Cl)cc3nc3ccc(OC)cc23)cc(CN(CC)CC)c1O
inactive: NCI-H226 lung 26.3% | NCI-H322M lung 49.5% | A549/ATCC NSCLC 13.3% | 786-0 renal 12.3% | DU-145 prostate 20.5% | RXF 393 renal 32.1% | SF-268 CNS 23% | SF-539 CNS 21.2% | M14 melanoma 19.8%
active: NCI-H23 lung -0.558% | HOP-62 NSCLC 9.37% | NCI-H460 lung 4.5% | HOP-92 NSCLC -20.5% | NCI-H522 lung -5.89% | COLO 205 colon -83.9% | K-562 leukemia 3.36% | MALME-3M melanoma 2.15% | MDA-MB-231 breast 0.676% | SF-295 CNS -2.05% | UACC-257 melanoma 4.74%

O=C(NC1CCN(Cc2ccccc2)CC1)c1cc(-c2ccncc2)nc2ccc(Cl)cc12
inactive: NCI-H23 lung 38.3% | NCI-H226 lung 26.9% | NCI-H322M lung 32.5% | HOP-62 NSCLC 45.6% | HOP-92 NSCLC 27.7% | NCI-H522 lung 28.6% | 786-0 renal 31.1% | COLO 205 colon 18.5% | DU-145 prostate 33.2% | K-562 leukemia 13.4% | MALME-3M melanoma 56.9% | MDA-MB-231 breast 42.3% | RXF 393 renal 37.8% | SF-268 CNS 24.4% | SF-295 CNS 14.6% | SF-539 CNS 16.4% | M14 melanoma 16.1%
active: NCI-H460 lung 6.31% | A549/ATCC NSCLC 6.48% | UACC-257 melanoma -1.44%

CC1=CSC2=NC(c3ccc(Cl)c(Cl)c3)=CC(c3ccc(Cl)cc3)N12 (stereo not given)
active: NCI-H322M lung -4.79% | HOP-92 NSCLC -42.1% | NCI-H522 lung -20.7% | MALME-3M melanoma -22.7% | MDA-MB-231 breast -44% | RXF 393 renal -47.7% | SF-539 CNS -46.7% | M14 melanoma 0.183%
inactive: NCI-H23 lung 32.3% | NCI-H226 lung 38.1% | HOP-62 NSCLC 30.9% | NCI-H460 lung 53.7% | A549/ATCC NSCLC 51.1% | 786-0 renal 22.3% | COLO 205 colon 104% | DU-145 prostate 20.5% | K-562 leukemia 17% | SF-268 CNS 14.7% | SF-295 CNS 99.6% | UACC-257 melanoma 18.7%

Cc1cc(O)c(C2=NN(c3ccc(S(N)(=O)=O)cc3)C(c3ccc(N(C)C)cc3)C2)c(C)c1Cl (stereo not given)
inactive: NCI-H23 lung 79.3% | NCI-H226 lung 88.8% | NCI-H322M lung 97.6% | HOP-62 NSCLC 107% | NCI-H460 lung 47.1% | HOP-92 NSCLC 45.5% | NCI-H522 lung 39.7% | A549/ATCC NSCLC 40.8% | 786-0 renal 95.6% | COLO 205 colon 76.2% | DU-145 prostate 75.2% | K-562 leukemia 25% | MALME-3M melanoma 157% | MDA-MB-231 breast 103% | RXF 393 renal 93.4% | SF-268 CNS 72.1% | SF-539 CNS 91.6% | UACC-257 melanoma 97.6% | M14 melanoma 89.3%
active: SF-295 CNS 6.34%

Cc1nc2ccc(-n3c(-c4ccc(Cl)cc4)nc4ccccc4c3=O)cc2n1Cc1ccccc1
inactive: NCI-H23 lung 87.8% | NCI-H226 lung 87.8% | NCI-H322M lung 96.5% | HOP-62 NSCLC 81.9% | NCI-H460 lung 102% | HOP-92 NSCLC 80.3% | NCI-H522 lung 74.2% | A549/ATCC NSCLC 79.6% | 786-0 renal 105% | COLO 205 colon 93.8% | DU-145 prostate 95.2% | K-562 leukemia 85.6% | MALME-3M melanoma 89.4% | MDA-MB-231 breast 88.1% | RXF 393 renal 104% | SF-268 CNS 92.4% | SF-295 CNS 90.2% | SF-539 CNS 96.8% | UACC-257 melanoma 78.2% | M14 melanoma 95.1%

O=C1CC(c2cccc(-c3cccnc3)c2)=Nc2ccc(Br)cc2N1
inactive: NCI-H23 lung 44.4% | NCI-H226 lung 27.8% | NCI-H322M lung 67.2% | HOP-62 NSCLC 19.7% | NCI-H460 lung 24.3% | HOP-92 NSCLC 23.5% | NCI-H522 lung 22.5% | A549/ATCC NSCLC 38.1% | COLO 205 colon 61.1% | DU-145 prostate 65.8% | K-562 leukemia 54.2% | MALME-3M melanoma 40.9% | MDA-MB-231 breast 43.6% | RXF 393 renal 40.2% | SF-268 CNS 44.1% | SF-295 CNS 48.7% | SF-539 CNS 55.7% | UACC-257 melanoma 38.5% | M14 melanoma 37.8%
active: 786-0 renal 1.54%

COc1ccc(CCc2nc3cc(-c4c(C)noc4C)ccc3n2CCN2CCOCC2)cc1
inactive: NCI-H23 lung 49.5% | NCI-H226 lung 48.3% | NCI-H322M lung 75.8% | HOP-62 NSCLC 40.2% | NCI-H460 lung 30.4% | NCI-H522 lung 12% | A549/ATCC NSCLC 26.4% | 786-0 renal 60.8% | DU-145 prostate 80.1% | K-562 leukemia 13.7% | MDA-MB-231 breast 81.7% | RXF 393 renal 70.1% | SF-268 CNS 50.4% | SF-539 CNS 90.4% | UACC-257 melanoma 12.9% | M14 melanoma 20.6%
active: HOP-92 NSCLC -7.34% | COLO 205 colon 5.86% | MALME-3M melanoma -37.4% | SF-295 CNS -35%
